# Assay results published in the OligoGym collection.
# Target: MUSTN1
# Experiment: pooled miR-30 sensor sort-seq; sequence = guide strand
# Conditions: shRNA
# Further: reference of the scale not given here.
row,Sequence,sensor-assay potency score (higher = more potent)
1,TTCCTGGTTCTTGGTCAGGTTT,-1.77
2,TCACACTCTCGCATGACCTGGT,0.595
3,TTGCTCACACTCTCGCATGACC,-1.08
4,AGCTTGCTCACACTCTCGCATG,-2.04
5,TCTTGGTCAGGTTTCCTCGGGC,0.0366
6,TTGATTTCCTGGTTCTTGGTCA,0.114
7,TAGGTCTTGGACTTGATTTCCT,-0.449
8,TTTATTGGTGCTTCCAAGGTGC,0.442
9,ACACTCTCGCATGACCTGGTAG,-0.661
10,TCAAAGACAGTCTCGGTACCTG,-0.0062
11,TTCTTGGTCAGGTTTCCTCGGG,-0.747
12,TCGCATGACCTGGTAGGTCTTG,-0.987

# Target: MUTED
# Experiment: as above
# Conditions: shRNA
row,Sequence,sensor-assay potency score (higher = more potent)
1,TAAGTGGTCACTATGAATCTTT,-0.505
2,TTGTTTACCATAAATCTCGAAA,-0.16
3,TTTTTTGTCTACATTACTCATG,-0.517
4,TTTACATTTAACATGGACCATT,-1.07
5,TTGTTCTTTAAGCCTTTCCATG,-1.47
6,TTGTCTACATTACTCATGCAGT,-0.842
7,TTTCTAAGAAGTCTATACCTAC,-0.621
8,TAATAAACTATTGTTAACCCTG,0.0836
9,TTTTCTGTGCTCTTCATCCACT,-0.826
10,TTATCTTATAAAGCTTACCCAC,-1.06
11,TTTCTCACTAGCTACTAAGTGG,-0.662
12,TTTAACATGGACCATTTGCTGT,-1.08

# Target: MYBL1
# Experiment: as above
# Conditions: shRNA
row,Sequence,sensor-assay potency score (higher = more potent)
1,TTTGATAGAATTATCAGTCCTT,1.06
2,TTCGCTTTCTTCTAACTTCATT,-1.09
3,TTTCTCTACACTGCTTGCCTAT,-0.646
4,TTGAAGTACTACTGGTAGCTGT,0.338
5,TAATTTATCATCCTCGTCCCTT,-0.0916
6,TTCTTCTTTTAAAACTTCCCGA,-0.736
7,TAAAGGAACAGCTTCACTGTTG,-0.055
8,TAGTAGGTGTTCTAAACCCTAC,-0.956
9,TAGAATTATCAGTCCTTCCTGG,0.631
10,TTCAAGTACAAGACTGACGTTA,0.474
11,TAGATCTTCTAATAGTAGGTGT,0.293

# Target: MYCBPAP
# Experiment: as above
# Conditions: shRNA
row,Sequence,sensor-assay potency score (higher = more potent)
1,TTTTGTCTTGGTCATGACCAGA,-1.08
2,TATGACTTTCTTGTCATCCTTT,0.0986
3,TTTCTTGTCATCCTTTGCCTTG,-0.95
4,TTCCAAAGAAAACCTGTCCTGA,-0.596
5,TCTCCTTGTAGGACATTGCTAA,-0.62
